Screens deposited in PubChem BioAssay by National Center for Advancing Translational Sciences (NCATS).
The list is not random: actives were taken first. Their share in the collection is about 3.7%.
D3 ag: agonists of human D3 dopamine receptor | P35462 | D3R DiscoveRx beta-arrestin cells, luminescence, 90 min | max activation, % | hit rate 0.58% among 410,000 | AID 652048; in the data active = max activation above about 30%
Target sequence (P35462 whole entry, looked up): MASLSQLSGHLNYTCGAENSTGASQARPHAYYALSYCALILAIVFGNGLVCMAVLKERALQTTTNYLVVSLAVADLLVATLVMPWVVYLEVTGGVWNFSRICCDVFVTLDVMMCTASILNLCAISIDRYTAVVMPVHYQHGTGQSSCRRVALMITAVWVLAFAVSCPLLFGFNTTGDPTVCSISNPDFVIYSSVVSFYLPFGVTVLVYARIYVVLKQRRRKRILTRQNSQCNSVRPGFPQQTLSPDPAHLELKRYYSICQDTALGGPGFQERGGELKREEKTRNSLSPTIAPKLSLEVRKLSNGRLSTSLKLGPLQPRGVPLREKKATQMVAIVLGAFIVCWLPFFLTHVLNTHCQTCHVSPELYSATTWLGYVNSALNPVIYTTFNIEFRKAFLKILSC
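Agonist mode: compounds and dopamine controls were applied to plated cells for 90 min at 37 degrees C after an overnight attachment at 1500 cells/well. Luminescent read-out followed 30 - 60 minutes at room temperature with DiscoveRx detection reagent.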
RGS4 inh: human RGS4 inhibition | AID 504845 | hit rate 0.039% among 390,000 | Transcreener GDP fluorescence polarization, RGS4-accelerated GTP hydrolysis | Potency, µM (highest dose often 114 µM), hits mostly inhibitors; also: nearly all actives have a fitted effect of over 75% in size
Target sequence (P49798 whole entry, looked up): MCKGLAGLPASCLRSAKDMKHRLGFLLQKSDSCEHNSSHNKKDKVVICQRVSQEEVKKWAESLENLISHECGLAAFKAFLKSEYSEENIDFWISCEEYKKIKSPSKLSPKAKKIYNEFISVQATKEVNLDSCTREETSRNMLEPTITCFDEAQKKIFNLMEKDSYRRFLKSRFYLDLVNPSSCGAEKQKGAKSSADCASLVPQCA
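MLSMR compounds (23 nl, pin-transferred) preincubated 10 min at room temperature with a 500nM (2x) first reagent, then RGS4 at 900nM (2x) plus Transcreener GDP mix added; fluorescence polarization (620/688 nm) read before and after 90 min at 30 °C.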
D3 antag: blocks the human D3 dopamine receptor | P35462 | D3R cells, DiscoveRx beta-arrestin luminescence, antagonist mode; stronger effect = lower value | max response, negative = inhibition, % | hit rate 2.5% among 360,000 | AID 652054; in the data active = max response below about -50%; inconclusive = no clear call, values can overlap the other calls
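Cells plated overnight at 1500 cells/well, then exposed to library compounds with dopamine controls for 90 minutes at 37 degrees C. DiscoveRx reagent added for 30–60 minutes at room temperature; luminescence read, quantitative HTS format.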
PTHR1 ag: activates the human parathyroid hormone receptor PTHR1 | Q03431 | HEK293 GP2 PTHR1 cells, GloSensor cAMP luminescence, 1 h | Potency, µM (titrated, usually from 115 µM), most hits filed as activators | hit rate 0.075% among 410,000 | AID 743266; also: nearly all actives have a fitted effect of over 55% in size
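HEK-293-derived GP2 cells expressing PTHR1 and a GloSensor cAMP reporter, 3,000/well, plated overnight, given luciferin plus IBMX (each 0.5 mM as added) for 1 h at 37 °C, then compound for 1 h at 37 °C. Luminescence was read after 15 min at room temperature.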
BRCA1 expr up: activators of BRCA1 expression. MCF7-BRCA1-FFLuc reporter, luminescence, 48 h; response scale: scaled: vehicle 0%, 10 µM genistein 100%. hit rate 1.1% among 380,000. AID 624202. Potency, µM (series often up to 46.1 µM), actives largely listed as activators; also: nearly all actives have a fitted effect of over 80% in size
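Using MCF7 cells harboring a BRCA1 firefly luciferase reporter, plated 2 h before compound pinning, the screen measured luminescence after 48 h incubation. Responses were normalized to DMSO and 10 microM genistein, then fitted for concentration-effect.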
B2AR arrestin: recruits beta-arrestin to the human beta2-adrenergic receptor. P07550. beta-arrestin recruitment to beta2AR, cell-based reporter. hit rate 0.02% among 330,000. Potency, µM (doses to about 46.1 µM), actives largely listed as activators; also: nearly all actives have a fitted effect of over 65% in size
Numbers stand for hits; n = inactive; u = inconclusive; x = no result shown; ! = repeats disagree. Unless noted, calls follow the shape of the dose curve; as a rule, active = well fitted curve in the direction sought with a large enough effect; inconclusive = small, poorly fitted or top-dose-only effect, or another doubt; inactive = no such curve, though single readings can be large; an effect the other way counts as inactive or inconclusive.

SMILES	D3 ag	RGS4 inh	D3 antag	PTHR1 ag	BRCA1 expr up	B2AR arrestin
O=C(CSc1nnc2ccccn12)N1CCc2ccccc21	n	n	n	n	2.82µM	n
COc1ccccc1CNC(=O)Cc1c(C)c2cc3c(C)coc3c(C)c2oc1=O	n	n	x	n	x	x
CC(O)CNCCCOc1cccc(C(F)(F)F)c1 (stereo not drawn)	n	n	-71	n	n	n
Cc1cn([C@H]2C[C@H](O)[C@@H](CNC(=O)[C@H](N)Cc3cscn3)O2)c(=O)[nH]c1=O	n	x	n	n	n	x
COc1ccc2cc(C#N)c(SCC(=O)N3CCCC3)nc2c1	n	n	n	n	11µM	n
CCN(C(=O)COC(=O)/C=C/c1c(C)nn(-c2ccccc2)c1C)c1c(N)n(Cc2ccccc2)c(=O)[nH]c1=O	n	n	n	n	n	x
CC(C)CC1(C)NC(=O)N(CC(=O)N2C(C)CCCC2C)C1=O (stereo not drawn)	n	n	n	n	n	n
C/C(=N/NC(=O)c1ccco1)c1ccc(NC(=O)c2ccc(F)cc2)cc1	n	n	n	n	7.1µM	n
CC(C(O)c1ccccc1)N(C)CCOC(c1ccccc1)c1ccccc1 (stereo not drawn)	n	x	x	x	x	x
Cc1ccc(NC(=S)NC(=O)C2CCCC2)cc1C	n	n	n	n	u	n
Cn1cnc([N+](=O)[O-])c1S(=O)(=O)Oc1ccc(Cl)cc1	n	n	-89	n	n	x
CN(C)[C@@H]1CCC[C@H]1OC(=O)C(c1ccccc1)c1ccccc1	n	u	-53	n	n	n
O=C(COC(=O)c1ccc(Cl)nc1)NCc1ccc(F)cc1	n	n	-50	n	n	n
COc1cc(OC)c(C2=NOC(C(=O)N3CCCc4ccccc43)C2)cc1Cl (stereo not drawn)	32	n	n	n	n	n
N#Cc1c(-c2ccccc2)cc(-c2cccs2)nc1SCC(=O)O	n	n	-55	n	n	n
O=C(CCN1CCC(c2ccccc2)C1)c1ccccc1 (stereo not drawn)	n	n	u	n	n	n
N=C1/C(=C/c2ccc(OCc3ccccc3)cc2)C(=O)N=C2SC(CC(=O)N3CCOCC3)=NN12	n	n	n	n	14.1µM	n
CCc1nc2ccc(C(=O)N3CCN(C(=O)c4ccco4)CC3)cn2c1N(CC)Cc1cccc(Br)c1	n	x	n	n	n	x
O=C(c1cc(F)ccc1F)C1CCCN(Cc2cccn2-c2ccccn2)C1 (stereo not drawn)	n	n	n	n	n	n
COCCNC(=O)CSc1nnc(NC(=O)Nc2ccc(C)cc2)s1	n	n	x	n	x	x
CC1CCCN(CCCNS(=O)(=O)c2cc(Br)cc3c2N(C(=O)C2CC2)CC3)C1 (stereo not drawn)	n	n	n	n	n	n
OC(COc1ccc2c(c1)OCO2)CN1CCc2ccccc2C1 (stereo not drawn)	n	n	-78	n	n	n
N/C(=N\OC(=O)c1ccco1)c1ccccc1	n	n	n	n	5.6µM	n
CCOc1ccc(OCC)c(NC(=O)C2CCCN(C(=O)c3ccc(Cl)cc3)C2)c1 (stereo not drawn)	n	n	n	n	n	n
O=C(c1ccccc1)N1CCCc2ccccc21	n	n	n	n	n	n
SMILES	D3 ag	RGS4 inh	D3 antag	PTHR1 ag	BRCA1 expr up	B2AR arrestin
COc1ccc(-c2coc3c(C(=O)N4CCN(C)CC4)cccc23)c(C)c1	n	x	-87	n	n	x
C/C(=N\NC(=O)Cn1nc(C)c([N+](=O)[O-])c1C)c1ccc(Cl)s1	n	n	-62.2	n	n	n
Cn1cc(CN2CCCC(C(=O)c3cc(F)ccc3F)C2)c2ccccc21 (stereo not drawn)	n	n	-63.6	n	n	n
Fc1cccc(/C=N/Nc2nc3ccccc3[nH]2)c1	n	n	n	n	4.47µM	n
O=C(NC1CC(=O)N(c2ccc(Cl)cc2)C1)N1CCN(C(=O)c2ccco2)CC1 (stereo not drawn)	n	n	n	n	n	n
CCOc1ccccc1NC(=S)NC(=O)CCCOc1ccc(Cl)cc1Cl	n	n	-109.5	n	n	n
CC(c1ccccc1)n1c(-c2cccs2)nc2c(c(=O)c3ccccc3n2C)c1=O (stereo not drawn)	n	n	n	n	n	n
COc1ccc(-c2csc(N(CCCN(C)C)C(=O)c3cccs3)n2)cc1	n	n	-58	n	n	n
O=C(COC(=O)Cc1n[nH]c(=O)c2ccccc12)NNC(=O)c1ccc(Cl)cc1	n	n	-131	n	n	n
COc1cccc(/C=N/Nc2ncccc2[N+](=O)[O-])c1OC	n	n	u	n	u	n
O=[N+]([O-])c1cc(/C=N/Nc2nc3ccccc3[nH]2)c(O)cc1O	n	n	-65.4	n	n	n
COc1ccc(Cc2nnc(SCC(=O)Nc3ccc(C)cc3C)[nH]c2=O)cc1	n	n	n	n	n	n
COc1ccc2cc(/C=N/O)c(Cl)nc2c1	n	n	n	n	7.9µM	n
Cc1nn(C(C)C(=O)NC2CCC(C)CC2)c(=O)c2c1sc1ccccc12 (stereo not drawn)	n	n	x	n	x	x
CC(NC(=O)COC(=O)c1cc(NS(=O)(=O)c2ccc(Cl)c([N+](=O)[O-])c2)ccc1O)C1CC2CCC1C2 (stereo not drawn)	n	n	-60.9	n	n	n
O=C1CC(c2ccc(S(=O)(=O)NCc3ccccc3)cc2)CN1 (stereo not drawn)	n	n	n	n	n	n
O=C(Nc1ccc(F)cc1F)c1c(C(F)(F)F)ccnc1Oc1ccc(Cl)cc1	n	n	n	n	n	n
CC(=O)N1CCC(N(Cc2ccco2)C(=O)Nc2ccc(Br)cc2F)CC1	n	n	x	n	x	x
Cc1ccc(NC(=O)NC2CCCCCCC2)cc1	n	n	n	n	u	n
O=c1cc(CN2CCN(C/C=C/c3ccccc3)CC2)c2cc(O)ccc2o1	n	n	-62.5	n	n	n
O=C(Nc1ccn(CCCNC2CCN(Cc3ccccc3)CC2)c(=O)n1)OCc1ccccc1	n	x	-52.5	n	n	x
CC(=O)Nc1ccc(NC(=O)COC(=O)CCNS(=O)(=O)c2c(Cl)cccc2Cl)cc1	n	n	n	n	n	n
CN(C)CCOc1ccc(-c2c(-c3ccccc3)sc3ccccc23)cc1	n	n	n	n	n	n
Cc1cccc(C)c1OCc1cc(C(=O)N2CCC(c3ccccc3)CC2)no1	n	n	n	n	u	n
C[C@H]1CN([C@@H](C)CO)C(=O)CCCn2nncc2CO[C@H]1CN(C)C(=O)c1cc(-c2ccccc2)on1	n	x	n	n	n	x
